Several values for one entry are separate records, joined by “and”; a condition that tells them apart may be missing. Equal entries are not always repeated. Inconclusive results are not listed. Some compounds were tested as several samples or in several runs, with calls that do not always agree. Activity calls are given as the source filed them. Unless noted, the call rests on the fitted dose curve; in most records, active means well fitted curve in the direction sought with a large enough effect in the repeat runs; inconclusive means weak or mixed curves; inactive means no such curve, though single readings can be large; an effect the other way counts as inactive or inconclusive.

Consider ten compounds from PubChem BioAssay (Tox21).

Assay [1] in a line: qHTS assay to identify small molecule antagonists of the androgen receptor (AR) signaling pathway using the MDA cell line in the presence of 0.5 nM R1881 - cell viability counter screen (AID 1259242). Further: nearly all actives have a fitted effect of over 45% in size. Further: potency means the concentration at half of the fitted maximal effect. In short, it runs like this:
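Live-cell protease fluorescence, CellTiter-Fluor, 30 min at 37C. Cells: MDA-kb2, 3,000/well, preincubated 5 hr. Compounds plus 0.5 nM R1881 final, 16 hr, 37C, 0% CO2.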
(In general: qHTS replaces the single test concentration by a dilution series.)

Assay [2] in a line: qHTS assay to identify small molecule HDAC inhibitors (AID 1259364).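 Further: wild-type HCT-116 cells with endogenous class I/II HDAC activity; top concentration of the series differs between compounds; nearly all actives have a fitted effect of over 45% in size.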 In short, it runs like this: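 HCT-116 (wild type), 1,500 cells/well, overnight; compound 2 hr 37C 5% CO2; HDAC-Glo I/II reagent 30 min RT; luminescence readout.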
A short description of assay [3]: qHTS assay to identify small molecule HDAC inhibitors - cell viability counter screen (AID 1259365). Further: series mostly up to about 92 µM; nearly all actives have a fitted effect of over 50% in size. In short, it runs like this:
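Cytotoxicity was gauged in wild-type HCT-116 cells after a brief 2hr treatment with DMSO-dissolved compounds at 37C and 5% CO2, using CellTiter-Glo luminescence developed for 30min at room temperature.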

Assay [4] can be described thus: qHTS assay to identify small molecule agonists of the sonic hedgehog signaling (Shh) pathway - cell viability counter screen (AID 1259366). Further: nearly all actives have a fitted effect of over 50% in size. Further: potency means the concentration at half of the fitted maximal effect. Put shortly: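 Stable Gli1-Luc NIH/3T3 clone, 2,000 cells/well. Compound exposure 24hr at 37C. Read-out: CellTiter-Fluor fluorescence.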
The nature of assay [5]: qHTS assay to identify small molecule antagonists of the sonic hedgehog signaling (Shh) pathway - cell viability counter screen (AID 1259367). Further: nearly all actives have a fitted effect of over 55% in size. Further: potency means the concentration at half of the fitted maximal effect. In short, it runs like this: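 Tox21 library chemicals were tested on a Gli1-Luc NIH/3T3 clone (2,000 cells/well) stimulated by conditioned medium; viability was quantified as fluorescence from CellTiter-Fluor reagent added at 23 hr.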

A short description of assay [6]: qHTS assay to identify small molecule agonists of the sonic hedgehog signaling (Shh) pathway (AID 1259368; calls by dose curve;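 further: NIH/3T3-derived 3T3Gli1-Luc cells carrying a stable Gli1-driven firefly luciferase reporter; series mostly up to about 92 µM; nearly all actives have a fitted effect of over 15% in size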). Put shortly: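 Read-out: firefly luciferase luminescence from a Gli1 response element reporter stably integrated in NIH/3T3-derived 3T3Gli1-Luc cells, measured 30 min at room temperature after reagent addition. Compound exposure lasted 24 hr at 37 C, 5% CO2.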

A short description of assay [7]: qHTS assay to identify small molecule agonists of the androgen receptor (AR) signaling pathway in the presence of an antagonist - cell viability counter screen (AID 1259379). Further: nearly all actives have a fitted effect of over 25% in size. Further: potency means the concentration at half of the fitted maximal effect. In short, it runs like this:
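Viability counter screen: CellTiter-Fluor fluorescence, measured in the same wells as the luciferase read-out. MDA-kb2 cells, 3,000/well, with nilutamide at 3.0uM final and compounds at 15 concentrations, 16 hr at 37C, 0% CO2.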

The nature of assay [8]: qHTS assay to identify small molecule agonists of the estrogen receptor beta (ER-beta) signaling pathway - cell viability counter screen (AID 1259380). Further: nearly all actives have a fitted effect of over 30% in size. Put shortly: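 Luminescence read-out (CellTiter-Glo, 30 min, room temp) taken in the same wells as the beta-lactamase reporter assay; ER-beta-UAS-bla HEK293T cells exposed to DMSO-dissolved compounds for 16 hr at 37C in 2% charcoal-stripped FBS medium.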

Assay [9] is described as follows: qHTS assay to identify small molecule antagonists of the estrogen receptor beta (ER-beta) signaling pathway - cell viability counter screen (AID 1259382). Further: series mostly up to about 92 µM; nearly all actives have a fitted effect of over 55% in size. Put shortly: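 Luminescent ATP read-out (CellTiter-Glo, 30 min, RT) taken in the same wells as the bla reporter assay. HEK293T ER-beta-UAS-bla cells in 2% charcoal-stripped FBS were exposed to compounds with 1nM E2 for 16 hr at 37C.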

Assay [10] is described as follows: qHTS assay to identify small molecule agonists or antagonists of the thyroid stimulating hormone receptor (TSHR) signaling pathway - wild type cell line counter screen (AID 1259384; calls by dose curve). In short, it runs like this:
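Wild-type Hek293 cells, 800/well, 18 h at 37C, then compound with Ro20-1724 for 30 min RT. cAMP by HTRF (cAMP-d2/anti-cAMP cryptate), 1 h RT, fluorescence read. 15 concentrations, triplicates.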

Assay [11] concerns the target Thyrotropin receptor (Homo sapiens) (UniProt P16473). In words: qHTS assay to identify small molecule antagonists of the thyroid stimulating hormone receptor (TSHR) signaling pathway (AID 1259385; calls by dose curve; further: nearly all actives have a fitted effect of over 20% in size; further: potency means the concentration at half of the fitted maximal effect). In short, it runs like this: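 TSHR-HEK293 cells (800/well) plated 18 h, then compounds with Ro20-1724 and TSH at 1.5 ng/mL final, 30 min at room temperature. cAMP quantified by HTRF (cAMP-d2/anti-cAMP-cryptate, 1 h); 15 concentrations in triplicate.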

Assay [12] in a line: qHTS assay to identify small molecule phospholipidosis (PLD) inducers (AID 1259344; active means well fitted curve in the direction sought with a large enough effect; an effect the other way counts as inactive or inconclusive). Put shortly:
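Image-based: LipidTOX Red pit count/intensity per well and per cell; HepG2, 24 h compound at 37 C, PFA fixation, Hoechst counterstain.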

The nature of assay [13]: qHTS assay to identify small molecule antagonists of the sonic hedgehog signaling (Shh) pathway (AID 1259369; calls by dose curve; further: nearly all actives have a fitted effect of over 45% in size; further: potency means the concentration at half of the fitted maximal effect). Put shortly:
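Luminescence readout: firefly Luc under Gli1 response element in 3T3Gli1-Luc cells (NIH/3T3 clone). Antagonist mode, stimulation by conditioned medium; compound exposure 24hr at 37 C, 5% CO2.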

The nature of assay [14]: qHTS assay to identify small molecule agonists of the estrogen receptor alpha (ER-alpha) signaling pathway in the presence of an antagonist - cell viability counter screen (AID 1259386).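 Further: series mostly up to about 92 µM; cells exposed to compounds for 22 h at 37 °C before the viability read; nearly all actives have a fitted effect of over 30% in size.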 In short, it runs like this:
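Read-out: CellTiter-Fluor fluorescence after 1hr reagent incubation, measured in the same wells as the luciferase readout. VM7Luc4E2 cells were exposed to 15 compound concentrations with 10.0nM ICI-182,780 for 22hr at 37C.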

The target in assay [15] is Estrogen receptor (Homo sapiens) (UniProt P03372). In words: qHTS assay to identify small molecule antagonists of the estrogen receptor alpha (ER-alpha) signaling pathway using the BG1 cell line in the presence of 0.1 nM 17-beta-estradiol (AID 1259244). Further: nearly all actives have a fitted effect of over 50% in size. Put shortly: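 Luminescence after ONE-Glo (30 min, room temperature) measured ERE-luciferase activity in VM7Luc4E2 cells treated 22 h with compound and 0.1 nM final 17beta-estradiol as stimulator.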

Assay [16] deals with Estrogen receptor beta (Homo sapiens) (UniProt Q92731). In words: qHTS assay to identify small molecule agonists of the estrogen receptor beta (ER-beta) signaling pathway (AID 1259377; active means well fitted activation curve with a large enough effect in the signal ratio in the repeat runs, not every such curve was filed as active; the % refers to the signal ratio). Put shortly:
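Measured by fluorescence intensity from a B/G FRET beta-lactamase substrate (2 h, room temperature) in ER-beta-UAS-bla HEK293T cells treated with DMSO-dissolved compounds for 16 hr at 37C and 5% CO2.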

The target is the same in assay [17]. Nature of the assay: qHTS assay to identify small molecule antagonists of the estrogen receptor beta (ER-beta) signaling pathway (AID 1259378; active means well fitted inhibition curve with a large enough effect in the signal ratio in the repeat runs, not every such curve was filed as active; the % refers to the signal ratio). Put shortly:
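ER-beta-UAS-bla HEK293T cells in 2% charcoal-stripped FBS medium treated with compound plus 1nM final 17-beta-estradiol for 16 hr at 37C. Beta-lactamase reporter read by FRET substrate fluorescence after 2 hours at room temperature.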

Assay [18] concerns the target Estrogen receptor (Homo sapiens) (UniProt P03372). In words: qHTS assay to identify small molecule agonists of the estrogen receptor alpha (ER-alpha) signaling pathway in the presence of an antagonist (AID 1259383; calls by dose curve; further: top concentration of the series differs between compounds; nearly all actives have a fitted effect of over 15% in size). In short, it runs like this:
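Luciferase luminescence (ONE-Glo, 30min at room temperature) measured in VM7Luc4E2 cells after 22hr compound exposure at 15 concentrations, with 10.0nM ICI-182,780 final present; cells express endogenous ER-alpha and carry four EREs upstream of luciferase.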
On the % scale 0 is the no-effect control and ±100 the full control effect.

Estrogen receptor (Homo sapiens), sequence (P03372 whole entry, looked up): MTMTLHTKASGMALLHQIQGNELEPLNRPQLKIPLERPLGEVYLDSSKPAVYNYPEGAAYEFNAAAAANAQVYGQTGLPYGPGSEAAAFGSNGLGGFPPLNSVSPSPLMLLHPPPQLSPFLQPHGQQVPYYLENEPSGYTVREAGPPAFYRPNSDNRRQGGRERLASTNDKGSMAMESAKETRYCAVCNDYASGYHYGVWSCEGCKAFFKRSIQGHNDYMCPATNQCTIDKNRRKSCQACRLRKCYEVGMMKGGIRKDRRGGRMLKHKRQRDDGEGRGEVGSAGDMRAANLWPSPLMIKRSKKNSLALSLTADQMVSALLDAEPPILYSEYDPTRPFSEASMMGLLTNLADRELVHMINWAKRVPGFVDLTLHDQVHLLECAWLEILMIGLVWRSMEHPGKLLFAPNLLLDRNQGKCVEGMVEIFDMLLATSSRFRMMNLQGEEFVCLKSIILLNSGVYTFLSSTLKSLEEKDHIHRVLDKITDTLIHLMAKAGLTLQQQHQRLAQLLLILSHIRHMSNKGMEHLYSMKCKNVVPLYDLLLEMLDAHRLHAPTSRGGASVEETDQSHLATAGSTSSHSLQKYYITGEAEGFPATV
Thyrotropin receptor (Homo sapiens), sequence (P16473 whole entry, looked up): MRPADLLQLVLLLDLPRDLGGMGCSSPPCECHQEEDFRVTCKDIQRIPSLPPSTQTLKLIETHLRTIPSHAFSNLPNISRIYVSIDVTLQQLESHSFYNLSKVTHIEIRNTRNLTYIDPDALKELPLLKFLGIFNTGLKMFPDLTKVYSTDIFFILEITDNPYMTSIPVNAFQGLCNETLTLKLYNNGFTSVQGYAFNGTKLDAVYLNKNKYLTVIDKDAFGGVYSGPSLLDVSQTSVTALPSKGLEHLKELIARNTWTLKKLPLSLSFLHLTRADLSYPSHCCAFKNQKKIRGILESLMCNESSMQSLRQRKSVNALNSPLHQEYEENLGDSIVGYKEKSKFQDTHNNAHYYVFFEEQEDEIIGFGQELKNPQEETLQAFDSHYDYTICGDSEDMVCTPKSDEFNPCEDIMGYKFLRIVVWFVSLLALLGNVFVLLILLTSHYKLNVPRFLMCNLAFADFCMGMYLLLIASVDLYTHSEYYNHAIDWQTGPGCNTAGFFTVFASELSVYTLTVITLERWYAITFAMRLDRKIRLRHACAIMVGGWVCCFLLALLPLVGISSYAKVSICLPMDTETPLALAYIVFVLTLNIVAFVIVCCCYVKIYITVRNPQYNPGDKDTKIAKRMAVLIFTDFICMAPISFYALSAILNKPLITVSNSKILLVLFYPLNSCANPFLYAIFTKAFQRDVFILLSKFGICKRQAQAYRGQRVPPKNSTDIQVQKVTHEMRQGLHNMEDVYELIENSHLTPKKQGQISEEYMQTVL
Estrogen receptor beta (Homo sapiens), sequence (Q92731 whole entry, looked up): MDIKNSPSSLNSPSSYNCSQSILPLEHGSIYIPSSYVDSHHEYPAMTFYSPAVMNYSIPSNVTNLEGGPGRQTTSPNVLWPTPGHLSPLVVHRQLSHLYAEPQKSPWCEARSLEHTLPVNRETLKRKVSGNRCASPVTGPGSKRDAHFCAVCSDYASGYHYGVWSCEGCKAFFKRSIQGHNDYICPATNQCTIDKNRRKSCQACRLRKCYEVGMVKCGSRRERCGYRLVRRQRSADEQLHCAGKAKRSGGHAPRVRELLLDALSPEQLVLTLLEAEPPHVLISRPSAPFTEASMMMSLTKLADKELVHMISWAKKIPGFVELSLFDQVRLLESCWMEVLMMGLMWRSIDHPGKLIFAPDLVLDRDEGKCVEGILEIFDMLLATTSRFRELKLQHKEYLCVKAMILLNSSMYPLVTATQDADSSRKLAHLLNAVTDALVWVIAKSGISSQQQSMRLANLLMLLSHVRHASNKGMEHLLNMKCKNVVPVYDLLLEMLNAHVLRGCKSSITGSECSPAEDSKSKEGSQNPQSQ

As for `O=C(O)c1ccc(O)cc1`, the Potency entry in assay [1], in [2], in assay [4], in [5], in assay [6] and in assay [7] was “inactive” in each case. For the same compound, the Potency result in assay [8], in [9], in assay [10] and in [11] was “inactive” each time. Further, in assay [3], the result was inactive.
For `C[C@]12CC[C@@H]3c4ccc(O)cc4CC[C@H]3[C@@H]1CC[C@@H]2O`, the Potency result in [1], in [12], in [4], in assay [5], in [6] and in assay [7] was “inactive” in each case. Moreover, the Potency entry in [9] is “inactive”. Also, the call in [3] was inactive. The Potency in assay [13] was 3.06 µM (active) and 5.45 µM (active).
As for `C[C@]12CC[C@@H]3c4ccc(O)cc4CC[C@H]3[C@@H]1CC[C@H]2O`, the Potency result in assay [1], in assay [2], in [4], in assay [5], in assay [6] and in assay [7] was “inactive” each time. Further, the Potency result in assay [10] and in [14] was “inactive” each time. The outcome in assay [3] was inactive. Moreover, in assay [11], the Potency was 31.2 µM (active).
For `CCCCCCOCCOCCO`, the Potency result in [1], in [4], in assay [5], in assay [6], in assay [13] and in assay [7] was “inactive” throughout. Further, the Potency entry in [8], in [9], in assay [10] and in [11] was “inactive” throughout. For the same compound, the compound was called inactive in assay [3].
As to `CC1=CC(C)(C)Nc2ccccc21`, the Potency entry in assay [1], in assay [15], in [4], in [5], in [6] and in [16] was “inactive” each time. For the same compound, the Potency result in assay [17], in [7], in [8], in assay [9], in [18] and in assay [14] was “inactive” in each case. The call in assay [3] was inactive.
Consider `COCCOCCOCCO`, for which the Potency result in assay [1], in assay [2], in assay [4], in [5], in assay [6] and in assay [13] was “inactive” each time. In addition, the Potency entry in assay [7], in assay [8], in [9], in assay [10] and in assay [11] was “inactive” throughout. Moreover, the outcome in [3] was inactive.
`C=CC(C)(O)CCC=C(C)C` (stereo not given): the Potency entry in assay [1], in assay [4], in assay [5], in assay [6], in assay [16] and in [17] was “inactive” each time. Besides, the Potency entry in assay [7], in assay [8], in assay [9] and in assay [11] was “inactive” each time. Further, in [3], the call was inactive.
On to `IC(I)I`, for which the Potency result in [1], in [12], in assay [2], in [4], in assay [5] and in assay [6] was “inactive” throughout. In addition, the Potency entry in assay [16], in assay [17], in [7], in [8], in assay [9] and in assay [11] was “inactive” each time. The Potency result in [14] was “inactive”. The compound was classed as inactive in assay [3]. In assay [13], the Potency is 15.3 µM (active) and inactive.
Regarding `O=C1OC2(c3ccccc31)c1cc(I)c(O)c(I)c1Oc1c2cc(I)c(O)c1I`, the Potency in assay [1] was 9.71 µM (active) [middle of 4 runs]; in assay [4] it was 15.5 µM (active) [middle of 4 runs]; in [5], 15.5 µM (active) [middle of 4 runs]; in assay [13] it was “inactive and 8.73 µM (active) and 20.9 µM (active)”; in [7], 10.6 µM (active) [middle of 4 runs]. Also, the Potency result in assay [12], in assay [2], in [6], in assay [8] and in assay [9] was “inactive” in each case.
`Clc1ccc(Sc2cc(Cl)c(Cl)cc2Cl)cc1`: the Potency result in assay [1], in assay [2], in [4], in assay [5], in assay [6] and in assay [13] was “inactive” each time. Moreover, the Potency result in [16], in assay [17], in [7], in [8], in assay [9] and in [11] was “inactive” throughout. In addition, the outcome in [3] was inactive.
